In PubChem BioAssay (NCI) one finds growth data, which are given here for 15 molecules.

Some test systems named below: NCI-H23 lung; NCI-H226 lung; NCI-H322M lung; HOP-62 NSCLC; NCI-H460 lung; HOP-92 NSCLC; NCI-H522 lung; A549/ATCC NSCLC; 786-0 renal; COLO 205 colon.
Holding throughout (test): NCI-60 one-dose screen, 48 h (100 = growth as untreated, 0 = no growth, -100 = all killed)
Common to all, as to details: 10 µM unless noted

The panel holds about 83,000 compounds, 20% with a hit somewhere; the sample as a whole holds those more often.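 Compound tested at a single concentration for 48 hours in 96-well plates; a percent growth value below 10 was scored as active.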 Values without a mark were called inactive. Active and inactive are the calls of the source.

With `S=C(NCCc1ccccc1)Nc1ccc(OCc2nc3ccccc3[nH]2)cc1`, the growth in the test with NCI-H23 lung is 104%; with NCI-H226 lung, 108%; with NCI-H322M lung it was 100%; in the test with HOP-62 NSCLC, 103%; in the test on NCI-H460 lung, 108%; in the test with HOP-92 NSCLC it was 100%. The growth in the test with NCI-H522 lung was 101%; in the test on A549/ATCC NSCLC, 101%; in the test on 786-0 renal, 105%; with COLO 205 colon it was 109%.
On to `N#Cc1c(-c2cccnc2)cc(-c2ccc3ccccc3c2)[nH]c1=O`, for which the growth with NCI-H23 lung is 77%; in the test on NCI-H226 lung it was 81.9%; with NCI-H322M lung it was 90.1%; in the test with HOP-62 NSCLC, 91.8%; in the test with NCI-H460 lung, 83.7%; in the test with HOP-92 NSCLC, 78.5%. The growth with NCI-H522 lung was 66.2%; in the test with A549/ATCC NSCLC, 85.1%; in the test with 786-0 renal, 11.9%; in the test with COLO 205 colon it was 115%.
Take `C[C@H](Nc1nc(NCCc2ccccc2)nc2ccccc12)c1ccccc1`: the growth in the test with NCI-H23 lung is -85.2% (active); with NCI-H226 lung, -80.4% (active); with NCI-H322M lung, -55.9% (active); in the test on HOP-62 NSCLC, -90.3% (active); with NCI-H460 lung, -75.3% (active); in the test on HOP-92 NSCLC it was -81.1% (active). Also, the growth in the test with NCI-H522 lung is -82.9% (active); with A549/ATCC NSCLC it was -33.2% (active); in the test with 786-0 renal, -87.3% (active); in the test on COLO 205 colon it was -93.7% (active).
With `S=C(Nc1ccccc1)Nc1ccc(OCc2nc3ccccc3[nH]2)cc1`, the growth with NCI-H23 lung is 37%; in the test on NCI-H226 lung it was 79.9%; in the test on NCI-H322M lung, 63.6%; with HOP-62 NSCLC, 43.6%; in the test on NCI-H460 lung it was 31.3%; in the test on HOP-92 NSCLC, 74.8%. Moreover, the growth with NCI-H522 lung is 2.87% (active); in the test with A549/ATCC NSCLC, 31%; in the test on 786-0 renal, 31.8%; in the test on COLO 205 colon it was 32.9%.
Consider `COc1cc2c(c(OC)c1OC)C(=O)CC(c1cccc(NC(=O)c3cc([N+](=O)[O-])ccc3Cl)c1)O2` (stereo not given), for which the growth is 20.1% with NCI-H23 lung; 25.3% in the test on NCI-H226 lung; 55.7% in the test with NCI-H322M lung; 43% with HOP-62 NSCLC; 30.8% in the test with NCI-H460 lung; 36.3% with HOP-92 NSCLC. In addition, the growth with NCI-H522 lung was -27.1% (active); in the test with A549/ATCC NSCLC, 35.6%; in the test on 786-0 renal, 25.1%; in the test with COLO 205 colon it was 37.1%.
As for `CC(C)c1ccc2c(N)c(C(=O)Nc3cccc(C(F)(F)F)c3)sc2n1`, the growth in the test on NCI-H23 lung was 90.5%; with NCI-H226 lung, 69.3%; with NCI-H322M lung, 81.2%; with HOP-62 NSCLC it was 62.6%; in the test with NCI-H460 lung it was 67.7%; with HOP-92 NSCLC, 82.7%. Besides, the growth is 48.8% with NCI-H522 lung, 78.8% in the test on A549/ATCC NSCLC, 67.9% with 786-0 renal and 48.2% with COLO 205 colon.
Consider `CC(=O)OC[C@@]1(C)C2CC[C@]3(C)C(CC=C4C5CC(C)(C)CC[C@]5(C(=O)Nc5cccc(C)c5)CC[C@]43C)[C@@]2(C)C[C@@H](OC(C)=O)[C@@H]1OC(C)=O` (stereo not given in full), for which the growth was 45% in the test on NCI-H23 lung; 39% with NCI-H226 lung; 65.9% with NCI-H322M lung; 40.4% in the test with HOP-62 NSCLC; 12.7% in the test on NCI-H460 lung; 50.8% in the test on HOP-92 NSCLC. Also, the growth with NCI-H522 lung is 40.3%; in the test with A549/ATCC NSCLC, 40.7%; with 786-0 renal, 53.4%; in the test on COLO 205 colon, 45.7%.
As for `COc1ccc(C(=O)/C=C/c2ccccc2Br)cc1S(N)(=O)=O`, the growth with NCI-H23 lung is -21.4% (active); in the test with NCI-H226 lung it was 21.5%; in the test on NCI-H322M lung, 20.6%; in the test with HOP-62 NSCLC, -18.7% (active); in the test with NCI-H460 lung it was 1.47% (active); with HOP-92 NSCLC, 76.8%. Moreover, the growth in the test with NCI-H522 lung is -67% (active); in the test on A549/ATCC NSCLC, -81.4% (active); with 786-0 renal, -78% (active); with COLO 205 colon, -72.8% (active).
`COc1ccc(N2N=C(c3ccc4c(c3)OCO4)CC2c2cccc(NC(=O)CCCNS(=O)(=O)c3ccc(F)cc3)c2)cc1` (stereo not given): the growth in the test with NCI-H23 lung is 73.7%; with NCI-H226 lung, 67.2%; with NCI-H322M lung, 76.1%; with HOP-62 NSCLC, 82.4%; in the test on NCI-H460 lung, 50.6%; in the test on HOP-92 NSCLC, 90.4%. Also, the growth with NCI-H522 lung was -7.84% (active); with A549/ATCC NSCLC, 49.1%; with 786-0 renal, 62.5%; in the test on COLO 205 colon it was 65.3%.
With `CSc1ccc(C(=O)Nc2ccc3nnn(/C(C#N)=C/c4ccccn4)c3c2)cc1`, the growth is -77.8% (active) in the test on NCI-H23 lung; -53.4% (active) in the test with NCI-H226 lung; 57.9% with NCI-H322M lung; -5.88% (active) in the test with HOP-62 NSCLC; -40.1% (active) in the test on NCI-H460 lung; -24.8% (active) in the test on HOP-92 NSCLC. In addition, the growth was -84.6% (active) with NCI-H522 lung, 15% with A549/ATCC NSCLC, -90.3% (active) in the test on 786-0 renal and -66.2% (active) in the test on COLO 205 colon.
With `COc1ccc(NC(=O)[C@H](CO)NC(=O)OC(C)(C)C)cc1C(=O)Nc1cccc(C2CC(=O)c3c(cc(OC)c(OC)c3OC)O2)c1` (stereo not given in full), the growth was 50.7% in the test with NCI-H23 lung; 48.1% in the test on NCI-H226 lung; 81.1% in the test on NCI-H322M lung; 83% with HOP-62 NSCLC; 55.3% in the test with NCI-H460 lung; 81.9% in the test with HOP-92 NSCLC. In addition, the growth in the test with NCI-H522 lung was 31.4%; in the test on A549/ATCC NSCLC, 68.8%; with 786-0 renal it was 68.3%; in the test with COLO 205 colon, 77.2%.
For `COc1ccc(-c2c(Nn3cnnn3)no[n+]2[O-])cc1`, the growth with NCI-H23 lung is 58.9%; with NCI-H226 lung, 83.2%; in the test on NCI-H322M lung, 63.5%; in the test on HOP-62 NSCLC, 75.2%; in the test on NCI-H460 lung it was 39.5%; with HOP-92 NSCLC, 26%. Also, the growth was -14.3% (active) in the test on NCI-H522 lung, 67.1% in the test on A549/ATCC NSCLC, 53.6% in the test with 786-0 renal and 55.1% in the test with COLO 205 colon.
For `COc1ccc(-c2nc(SC(C)C)nc(NCCc3c[nH]c4ccccc34)c2C#N)cc1`, the growth is 45.6% with NCI-H23 lung; 40.8% in the test with NCI-H226 lung; 87.7% with NCI-H322M lung; 51.5% in the test on HOP-62 NSCLC; 24.1% in the test with NCI-H460 lung; 39% with HOP-92 NSCLC. For the same molecule, the growth in the test with NCI-H522 lung is 35.8%; in the test on A549/ATCC NSCLC it was 47.1%; in the test with 786-0 renal, 30.3%; with COLO 205 colon, 45.7%.
Take `COc1cc(C2CC(c3cc(OC)c(OC)c(OC)c3)=NN2C(C)=O)ccc1OCc1ccccc1` (stereo not given): the growth with NCI-H23 lung was 47.2%; with NCI-H226 lung, 28%; in the test with NCI-H322M lung, 59.8%; in the test with HOP-62 NSCLC, 70.2%; in the test on NCI-H460 lung it was 24.3%; in the test on HOP-92 NSCLC it was -4.8% (active). In addition, the growth in the test with NCI-H522 lung is 26.8%; with A549/ATCC NSCLC, 31.8%; with 786-0 renal, 34%; with COLO 205 colon, 10.9%.
With `COc1ccc(C(=O)/C=C/c2ccc3ccccc3c2)cc1S(N)(=O)=O`, the growth is -23.7% (active) in the test on NCI-H23 lung; 20.1% in the test on NCI-H226 lung; 11.3% with NCI-H322M lung; -30.1% (active) in the test on HOP-62 NSCLC; 2.36% (active) in the test with NCI-H460 lung; 24.9% in the test on HOP-92 NSCLC. The growth in the test with NCI-H522 lung was -62.9% (active); in the test with A549/ATCC NSCLC, -78.4% (active); in the test on 786-0 renal, -89.2% (active); in the test on COLO 205 colon, -76.3% (active).
